Laboratory results: PubChem BioAssay
Values without a mark were called inactive. The source made the active and inactive calls. Cut-off read from the data, not from the text of the source, unless noted: active = nuclear beta-catenin stimulation mostly above about 4.2% (no sharp cut-off); inactive = mostly below about 10%.

System: Hepatitis C virus NS3 helicase
Assay: HCV NS3 helicase inhibitors, primary screen, biochemical, fluorescence polarization, LOPAC1280 library (AID 687035; in the data active = inhibition above about 37%)
Settings: Purified HCV NS3 helicase, Cy5-dT15 ssDNA binding fluorescence polarization; active compounds read high; concentration not given here

Structure (SMILES)	inhibition [%]
CC(=O)O[C@]1(C(C)=O)CC[C@H]2[C@@H]3C=C(Cl)C4=CC(=O)[C@@H]5C[C@@H]5[C@]4(C)[C@H]3CC[C@@]21C	-1
Cc1cc2c(C(C)C)c(O)c(O)c(C=O)c2c(O)c1-c1c(C)cc2c(C(C)C)c(O)c(O)c(C=O)c2c1O	-1
NCCS(=O)(=O)O	-4
CCN(CC)C(C)CN1c2ccccc2Sc2ccccc21 (configuration not stated)	-1
CCCCCN(CCCCC)C(=O)C(CCC(=O)O)NC(=O)c1ccc(Cl)c(Cl)c1 (configuration not stated)	-5
CSc1ccc2c(c1)C(N1CCN(C)CC1)Cc1ccccc1S2 (configuration not stated)	-5
C=CCc1ccccc1OCC(O)CNC(C)C (configuration not stated)	-4
CC1(C)NC(=O)N(c2ccc([N+](=O)[O-])c(C(F)(F)F)c2)C1=O	-2
O=C(Nc1ccc([N+](=O)[O-])cc1Cl)c1cc(Cl)ccc1O	-2
CC(=O)OCC1=C(C(=O)O)N2C(=O)[C@@H](NC(=O)Cc3cccs3)[C@H]2SC1	0
COC(=O)[C@@H]1[C@H]2C[C@H]3c4[nH]c5ccccc5c4CCN3C[C@@H]2CC[C@@H]1O	0
CCCC(C(=O)OCCN(CC)CC)(c1ccccc1)c1ccccc1	-6

System: not listed separately
Assay: Cy5 fluorescence quenching or enhancement artefacts, artefact control for HCV NS3 helicase inhibitor project, biochemical, LOPAC1280 (AID 687037; call rule not given here)
Settings: Cy5-DNA-NS3h complex fluorescence interference counterscreen

Structure (SMILES)	fluorescence ratio (interference)
CC(=O)O[C@]1(C(C)=O)CC[C@H]2[C@@H]3C=C(Cl)C4=CC(=O)[C@@H]5C[C@@H]5[C@]4(C)[C@H]3CC[C@@]21C	0.9
Cc1cc2c(C(C)C)c(O)c(O)c(C=O)c2c(O)c1-c1c(C)cc2c(C(C)C)c(O)c(O)c(C=O)c2c1O	0.9
NCCS(=O)(=O)O	0.9
CCN(CC)C(C)CN1c2ccccc2Sc2ccccc21 (configuration not stated)	1
CCCCCN(CCCCC)C(=O)C(CCC(=O)O)NC(=O)c1ccc(Cl)c(Cl)c1 (configuration not stated)	0.9
CSc1ccc2c(c1)C(N1CCN(C)CC1)Cc1ccccc1S2 (configuration not stated)	0.9
C=CCc1ccccc1OCC(O)CNC(C)C (configuration not stated)	1
CC1(C)NC(=O)N(c2ccc([N+](=O)[O-])c(C(F)(F)F)c2)C1=O	1
O=C(Nc1ccc([N+](=O)[O-])cc1Cl)c1cc(Cl)ccc1O	1
CC(=O)OCC1=C(C(=O)O)N2C(=O)[C@@H](NC(=O)Cc3cccs3)[C@H]2SC1	1
COC(=O)[C@@H]1[C@H]2C[C@H]3c4[nH]c5ccccc5c4CCN3C[C@@H]2CC[C@@H]1O	1.1
CCCC(C(=O)OCCN(CC)CC)(c1ccccc1)c1ccccc1	0.9

System: not listed separately
Assay: stimulators of nuclear beta-catenin in C2C12, primary screen, imaging, WNT3A-conditioned medium, mouse C2C12, NPC library (AID 1117326)
Settings: at 10 µM, active compounds read high

Structure (SMILES)	nuclear beta-catenin stimulation
CC(=O)O[C@]1(C(C)=O)CC[C@H]2[C@@H]3C=C(Cl)C4=CC(=O)[C@@H]5C[C@@H]5[C@]4(C)[C@H]3CC[C@@]21C	1.2%
CN1CCC(=C2c3ccccc3Sc3ccccc32)CC1	-0.1%
Cc1c(NC(C)C)c(=O)n(-c2ccccc2)n1C	3.6%
N[C@@H](CCC(=O)N[C@@H](CS)C(=O)NCC(=O)O)C(=O)O	-1%
O=C(COc1ccc(Cl)cc1)N1CCN(Cc2ccc3c(c2)OCO3)CC1	1%
Cc1cc2c(C(C)C)c(O)c(O)c(C=O)c2c(O)c1-c1c(C)cc2c(C(C)C)c(O)c(O)c(C=O)c2c1O	64.5% (active)
NCCS(=O)(=O)O	5.3%
O=C(O)c1cc(=O)c2ccccc2o1	-0.2%
CCOC(=O)c1ccc(N)cc1	0.3%
O=C(O)CN1C(=O)c2cccc3cccc(c23)C1=O	-0.2%
CN(C)CCOC(=O)C(c1ccccc1)C1(O)CCCC1 (configuration not stated)	0.3%
Oc1ccc(Cl)cc1Cc1cc(Cl)ccc1O	10.6%
CC(=O)Nc1ccc(S(=O)(=O)Nc2ccc([N+](=O)[O-])cc2)cc1	1.1%
CCN(CC)C(C)CN1c2ccccc2Sc2ccccc21 (configuration not stated)	3.4%
CO[C@@H]1[C@@H](OC(N)=O)[C@@H](O)[C@H](Oc2ccc3c(O)c(NC(=O)c4ccc(O)c(CC=C(C)C)c4)c(=O)oc3c2C)OC1(C)C	-0.7%
CCCCCN(CCCCC)C(=O)C(CCC(=O)O)NC(=O)c1ccc(Cl)c(Cl)c1 (configuration not stated)	-0.8%
O=C(O)P(=O)(O)O	0.2%
CCN(CC)CCOC(=O)C(c1ccccc1)C1CCCCC1 (configuration not stated)	5%
CSc1ccc2c(c1)C(N1CCN(C)CC1)Cc1ccccc1S2 (configuration not stated)	61.9% (active)

Structure (SMILES)	nuclear beta-catenin stimulation
C=CCc1ccccc1OCC(O)CNC(C)C (configuration not stated)	0.1%
COC(=O)N/N=C/c1c[n+]([O-])c2ccccc2[n+]1[O-]	1.7%
O=C1OC(c2ccc(O)cc2)(c2ccc(O)cc2)c2ccccc21	1.3%
O=C(N[C@H](CO)[C@H](O)c1ccc([N+](=O)[O-])cc1)C(Cl)Cl	-0.9%
CC1(C)NC(=O)N(c2ccc([N+](=O)[O-])c(C(F)(F)F)c2)C1=O	-0.3%
CO/N=C1\CN(c2nc3c(cc2F)c(=O)c(C(=O)O)cn3C2CC2)CC1CN (configuration not stated)	4.1%
COc1ccc(C(=O)c2ccccc2)c(O)c1	1.5%
CCn1cc(C(=O)O)c(=O)c2cnc(N3CCCC3)nc21	-0.4%
Oc1cccc(O)c1	-0.3%
Oc1ccc(OCc2ccccc2)cc1	2.5%
O=C(Nc1ccc([N+](=O)[O-])cc1Cl)c1cc(Cl)ccc1O	56.2% (active)
CC(=O)OCC1=C(C(=O)O)N2C(=O)[C@@H](NC(=O)Cc3cccs3)[C@H]2SC1	2.4%
CC(C)NCC(O)c1ccc2ccccc2c1 (configuration not stated)	0.7%
CC[C@]12CCCN3CCc4c(n(c5ccccc45)[C@@](O)(C(=O)OC)C1)[C@@H]32	-2.1%
CC(N)C(=O)OC(C)(C)Cc1ccc(Cl)cc1 (configuration not stated)	8%
O=C(CCBr)N1CCN(C(=O)CCBr)CC1	1.4%
COC(=O)[C@@H]1[C@H]2C[C@H]3c4[nH]c5ccccc5c4CCN3C[C@@H]2CC[C@@H]1O	1%
NC(=O)c1ccccc1O	0.9%
CCCC(C(=O)OCCN(CC)CC)(c1ccccc1)c1ccccc1	0%
